The values below come from PubChem BioAssay (NCATS).

Values joined by “and” are separate entries in the source; they are usually repeats but may differ in a detail not shown here. Equal entries are not always repeated. Records with an inconclusive call do not appear. The source holds several records for some structures; these can differ, active in one and inactive in another. Active and inactive are the calls of the source. Unless noted, calls follow the shape of the dose curve; as a rule, active = well fitted curve in the direction sought with a large enough effect; inconclusive = small, poorly fitted or top-dose-only effect, or another doubt; inactive = no such curve, though single readings can be large; an effect the other way counts as inactive or inconclusive. Where only a bound is given, the exact number is not on record here.

The nature of experiment [1]: AP1 Signaling Pathway (AID 357; active = well fitted curve in either direction with a large enough effect, not every such curve was filed as active;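 also: ME-180 reporter cells stimulated with EGF at its EC50 level; % is scaled to controls: 0 for no effect and ±100 for the full control effect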). The conditions noted are these: ME-180 AP-1-bla reporter, EGF-induced, beta-lactamase ratio, 5 h; at 38 µM (top of the series). The method, boiled down:
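Read-out was the 460nm/530nm emission ratio (excitation 405nm) after CCF4 loading for 2.5 hours at room temperature. Cells carried an AP-1-driven beta-lactamase reporter, were stimulated with EC50 EGF plus compound for 5 hours, and AC50 values came from titrations.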

In experiment [2] the target is Cytochrome P450 1A2 (Homo sapiens) (UniProt P05177). In words: p450-cyp1a2 (AID 410; calls by dose curve; also: potency is read from the fitted curve at half-maximal effect;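 as to activity change, negative = inhibition: -100% = full effect of reference inhibitor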). The method, boiled down: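 Human CYP1A2 (20nM) demethylated Luciferin-ME at its Km (100uM) in 100mM KPO4. After 10 min compound preincubation, NADPH regeneration ran the reaction 60 min at room temperature. Luciferin was read by luminescence, normalized to 57 uM furafylline.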
Chain of Cytochrome P450 1A2 (Homo sapiens) (P05177 whole entry, looked up): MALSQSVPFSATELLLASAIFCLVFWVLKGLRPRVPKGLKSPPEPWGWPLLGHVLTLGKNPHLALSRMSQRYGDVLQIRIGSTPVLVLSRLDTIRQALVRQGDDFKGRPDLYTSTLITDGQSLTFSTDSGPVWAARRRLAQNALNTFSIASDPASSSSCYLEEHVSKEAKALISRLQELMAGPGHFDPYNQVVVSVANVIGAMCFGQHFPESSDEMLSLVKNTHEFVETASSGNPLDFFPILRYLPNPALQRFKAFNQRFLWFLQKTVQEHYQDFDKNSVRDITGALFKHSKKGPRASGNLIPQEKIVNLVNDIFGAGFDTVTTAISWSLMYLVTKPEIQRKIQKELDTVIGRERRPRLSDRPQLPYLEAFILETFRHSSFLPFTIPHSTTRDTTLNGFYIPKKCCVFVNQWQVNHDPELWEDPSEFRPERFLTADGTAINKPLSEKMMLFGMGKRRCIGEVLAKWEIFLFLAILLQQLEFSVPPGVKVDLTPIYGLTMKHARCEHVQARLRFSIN
A short description of experiment [3]: NFAT Signaling Pathway (AID 444; active = well fitted curve in either direction with a large enough effect, not every such curve was filed as active;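 also: carbachol stimulus at about its EC50 of 1 µM final; % is scaled to controls: 0 for no effect and ±100 for the full control effect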). The note with it: Jurkat NFAT-bla M1, carbachol, beta-lactamase ratio, 5 h. The method, boiled down: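 Jurkat cells carrying an NFAT-driven β-lactamase reporter and co-transfected muscarinic M1 receptor were treated with compound plus carbachol (1 uM final, an EC50 level) for 5 h at 37 °C. CCF4 loading followed for 1 h at RT; 460/530 nm ratio gave %activity.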

Experiment [4] can be described thus: Stat Signaling Pathway (AID 446; active = well fitted curve in either direction with a large enough effect, not every such curve was filed as active;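 also: ME-180 cervical cancer cells given 40 pM IL-6 alongside compound; SIE-controlled beta-lactamase reporter measured as 460/530 nm FRET emission ratio; % is scaled to controls: 0 for no effect and ±100 for the full control effect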). The note with it: ME-180 (cervical carcinoma) SIE beta-lactamase reporter, IL-6 stimulated, 5 h. A digest of the protocol:
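ME-180 SIE-bla cells; overnight plating; cpd + IL-6 40 pM, 5 h, 37 C; LiveBLAzer 2.5 h RT; 460/530 nm emission ratio. Normalized to 300 pM IL-6 and 125 nM JAK inhibitor controls.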

In experiment [5] the target is Glucocorticoid receptor (Homo sapiens) (UniProt P04150). The experiment can be described thus: GR-GFP Redistribution (AID 450;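 active = compounds whose dose series gives a full or clear partial fitted curve of increased nuclear translocation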; also: potency is read from the fitted curve at half-maximal effect). The note with it: U2OS GR-GFP nuclear translocation, laser cytometry, 2 h.
Chain of Glucocorticoid receptor (Homo sapiens) (P04150 whole entry, looked up, the tested form may be a part): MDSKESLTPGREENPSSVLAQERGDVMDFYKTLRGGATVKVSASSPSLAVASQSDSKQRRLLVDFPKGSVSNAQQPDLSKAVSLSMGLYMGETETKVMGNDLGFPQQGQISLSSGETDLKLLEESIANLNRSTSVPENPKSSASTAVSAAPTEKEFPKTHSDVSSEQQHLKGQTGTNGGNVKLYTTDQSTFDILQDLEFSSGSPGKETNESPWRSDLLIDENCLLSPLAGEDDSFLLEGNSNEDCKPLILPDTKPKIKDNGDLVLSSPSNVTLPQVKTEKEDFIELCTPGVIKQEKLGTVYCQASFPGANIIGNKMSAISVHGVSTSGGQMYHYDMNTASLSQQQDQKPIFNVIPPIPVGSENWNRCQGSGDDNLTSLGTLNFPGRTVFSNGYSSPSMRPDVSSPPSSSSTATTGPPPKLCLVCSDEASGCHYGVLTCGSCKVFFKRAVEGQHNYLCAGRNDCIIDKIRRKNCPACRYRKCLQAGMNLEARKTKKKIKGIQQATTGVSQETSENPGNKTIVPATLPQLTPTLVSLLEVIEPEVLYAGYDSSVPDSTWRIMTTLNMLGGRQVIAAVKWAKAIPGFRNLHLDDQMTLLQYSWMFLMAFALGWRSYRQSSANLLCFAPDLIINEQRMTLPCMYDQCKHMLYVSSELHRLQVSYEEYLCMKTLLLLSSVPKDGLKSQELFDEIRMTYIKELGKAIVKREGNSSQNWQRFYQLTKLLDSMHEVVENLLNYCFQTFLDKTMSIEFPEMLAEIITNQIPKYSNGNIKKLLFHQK
Experiment [6] has the same target. In words: GR-EFC Redistribution (AID 451; calls by dose curve; also: potency is read from the fitted curve at half-maximal effect). The conditions noted are these: CHO-K1 GR-EFC translocation, beta-gal luminescence, 2 h. A digest of the protocol: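 CHO-K1 cells stably expressing nuclear-localized β-gal enzyme acceptor and GR fused C-terminally to the enzyme donor fragment; ligand-driven nuclear translocation restores β-gal by complementation. Compounds titrated up to 46 uM final, 2 h at 37 °C; luminescence read.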

Experiment [7] deals with Mitogen-activated protein kinase 10 (Mus musculus) (UniProt Q61831). The experiment can be described thus: JNK3 AlphaScreen Assay (AID 530; active = well fitted curve in either direction with a large enough effect, not every such curve was filed as active;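 also: kinase came from lysate of stimulated human HepG2 cells; signal reports phosphorylation of biotinylated GST-cJun 1-79 at Ser73 with 10 µM ATP; % is scaled to controls: 0 for no effect and ±100 for the full control effect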). A digest of the protocol: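 JNK3 came from HepG2 lysates pre-activated with IL-1beta and TNF-alpha and phosphorylated biotinylated GST-cJun (1-79) at 10 uM ATP, pH 7.6, room temperature. Compounds were titrated. AlphaScreen signal used anti-phospho-cJun (Ser73) antibody.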

Experiment [8] deals with 3',5'-cyclic-AMP phosphodiesterase 4B (Homo sapiens) (UniProt Q07343). The experiment can be described thus: qHTS Assay for Inhibitors of PDE-IV (AID 607; active = well fitted activation curve with a large enough effect in the main read-out, with a control signal flat, not every such curve was filed as active; also: % of control where 0% means no effect). The method, boiled down: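 ACTOne HEK293 cells carry a modified cAMP-gated CNG channel and express endogenous PDE4; plated 1000 cells/well, compounds up to 22.9 uM final. Membrane-potential dye fluorescence (ex 535/em 590) was read; parental cells received 10 uM forskolin + 100 uM RO 20-1724.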
Chain of 3',5'-cyclic-AMP phosphodiesterase 4B (Homo sapiens) (Q07343 whole entry, looked up): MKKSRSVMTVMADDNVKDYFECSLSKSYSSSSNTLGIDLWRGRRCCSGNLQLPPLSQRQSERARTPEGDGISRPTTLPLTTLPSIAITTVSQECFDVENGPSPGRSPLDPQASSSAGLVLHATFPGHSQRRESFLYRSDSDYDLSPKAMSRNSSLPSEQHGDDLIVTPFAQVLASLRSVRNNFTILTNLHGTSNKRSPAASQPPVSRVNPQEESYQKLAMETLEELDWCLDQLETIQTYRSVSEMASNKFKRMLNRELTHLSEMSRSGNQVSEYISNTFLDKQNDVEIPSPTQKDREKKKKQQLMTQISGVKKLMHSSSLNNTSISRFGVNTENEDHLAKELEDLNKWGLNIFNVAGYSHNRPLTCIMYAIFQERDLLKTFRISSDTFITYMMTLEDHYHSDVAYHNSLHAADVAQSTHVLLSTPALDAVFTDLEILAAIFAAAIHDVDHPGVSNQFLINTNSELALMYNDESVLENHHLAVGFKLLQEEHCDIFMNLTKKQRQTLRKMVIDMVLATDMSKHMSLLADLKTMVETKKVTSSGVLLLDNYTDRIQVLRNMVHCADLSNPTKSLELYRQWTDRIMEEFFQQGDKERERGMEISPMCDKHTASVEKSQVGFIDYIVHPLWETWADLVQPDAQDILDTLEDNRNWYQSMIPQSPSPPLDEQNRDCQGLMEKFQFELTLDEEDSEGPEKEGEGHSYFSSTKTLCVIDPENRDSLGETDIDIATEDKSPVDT
A general note: Quantitative high-throughput screening tests each substance at several concentrations.

Experiment [9] has as its target Guanine nucleotide-binding protein G(i) subunit alpha-1 (Homo sapiens) (UniProt P63096). The experiment can be described thus: qHTS Assay for Inhibitors of RGS12 GoLoco Motif Activity (Green Fluorophore) (AID 879).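 Also: 0% = labeled peptide with Gαi1 and full inhibition = labeled peptide alone without protein; negative values mean loss of peptide binding seen as reduced polarization.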 A digest of the protocol: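 Fluorescence polarization assay: 50 nM Gαi1 with 10 nM FITC-labeled RGS12 GoLoco peptide in 10 mM Tris pH 7.5, 150 mM NaCl, 0.1 mM GDP, 0.05% NP40, 10 min at room temperature with compound.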

Experiment [10] addresses Cytochrome P450 3A4 (Homo sapiens) (UniProt P08684). In words: qHTS Assay for Activators of Cytochrome P450 3A4 (AID 885). Also: nearly all actives have a fitted effect of over 65% in size. The method, boiled down:
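20nM CYP3A4 + 25uM Luciferin-PPXE (=KM), 200mM KPO4; cpd 10 min RT; NADPH regen, 60 min RT; stop w/ detection buffer, 20 min; luminescence. Normalized to 57 uM ketoconazole.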

A short description of experiment [11]: qHTS Assay for Identification of Small Molecule Agonists for Thrombopoietin (TPO) Signaling Pathway (AID 917). Also: % is scaled to controls: 0 for no effect and ±100 for the full control effect. A digest of the protocol: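 We measured Glycoprotein IIb promoter–luciferase output in IL-3-starved Ba/F3 murine cells expressing the human TPO receptor after 24 hrs at 37 C with compounds and 26 pM TPO.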
The target of experiment [12] is Pyruvate kinase PKM (Homo sapiens) (UniProt P14618). The experiment can be described thus: qHTS Assay for Activators of Human Muscle Pyruvate Kinase (AID 954; active = well fitted curve in the direction sought with a large enough effect, not every such curve was filed as active;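 also: 0% = uninhibited enzyme and -100% = no enzyme or full thiadiazolimine inhibition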). A digest of the protocol:
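Luminescence from a luciferase ATP-detection/stop reagent reported PKM2 activity. Reactions contained 0.1 nM purified human enzyme, 0.5 mM PEP, 0.1 mM ADP and 7 mM MgCl2 at pH 7.2, run 1 h at RT.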

Experiment [13] addresses alpha-glucosidase (Oryza sativa, rice) (UniProt Q653V4). In words: Counterscreen for Glucocerebrosidase Inhibitors: qHTS Assay for Rice alpha-Glucosidase at pH 5.0 (AID 997).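 Also: 0% = full activity with enzyme and -100% = basal without enzyme.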 A digest of the protocol: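 Rice alpha-glucosidase (4 nM final) with 400 uM 4-methylumbelliferyl-alpha-D-glucopyranoside in citrate buffer pH 5.0, 20 min at room temperature, stopped at pH 10; fluorescence 365/440 nm, compounds 0.7 nM–77 uM, AC50 from Hill fits.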
For orientation: The purpose of a counterscreen is to sort out artefacts and off-target activity.

Experiment [14] can be described thus: qHTS Assay for Lipid Storage Modulators (AID 1519; calls by dose curve). The conditions noted are these: Drosophila S3 cells, BODIPY lipid droplet/cell ratio, laser cytometry, cells loaded with oleic acid; for activity change, negative = inhibition: at 25.7 µM (top of the series). A digest of the protocol:
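Cells seeded at 5,000 per well were treated with compounds over a concentration series and loaded with oleic acid (400 uM, as added). Lipid droplet fluorescence (488 nm excitation, 500-530 nm channel) was read by laser-scanning cytometry and normalized to 20 uM Triacsin C.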

In experiment [15] the target is DNA dC->dU-editing enzyme APOBEC-3G (Homo sapiens) (UniProt Q9HC16). The experiment can be described thus: qHTS for inhibitors of Vif-A3G interactions: Validation (AID 588379). Also: 0% is about no effect. A digest of the protocol:
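HeLa cells stably expressing Vif and A3G-eYFP, 700 cells/well, incubated overnight at 37 deg C, then exposed to compound overnight at 37 deg C. Inhibition of Vif-mediated degradation read as increased yellow fluorescence (Ex 488/Em 500-530) by laser-scanning cytometry.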

For experiment [16], the system named is Zika virus NS2B-NS3 protease. The experiment can be described thus: Primary screen GU AMC qHTS for Zika virus inhibitors (AID 1347154).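 Also: 0% = no-inhibitor control and -100% = no-enzyme control; nearly all actives have a fitted effect of over 70% in size.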 A digest of the protocol:
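Unlinked Zika NS2B hydrophilic domain/NS3 protease domain noncovalent complex (25 nM final) in 10 mM Tris-HCl pH 8.0, 0.01% Tween 20, with AMC peptide substrate. Fluorescence (ex 340, em 450 nm) change over 15 min, room temperature; percent inhibition fitted to 4-parameter Hill equation.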

The nature of experiment [17]: Primary qHTS for small molecule stabilizers of the endoplasmic reticulum resident proteome: Secreted ER Calcium Modulated Protein (SERCaMP) assay (AID 1508630). Also: % is scaled to controls: 0 for no effect and ±100 for the full control effect. The method, boiled down: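 GLuc-SERCaMP-expressing SH-SY5Y cells, pretreated 16 h with compound, are challenged with thapsigargin to empty ER calcium stores; after 4 h, coelenterazine is added directly to the medium and luminescence is imaged.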

Experiment [18] has as its target Pyruvate kinase (Leishmania mexicana) (UniProt Q27686). In words: qHTS Validation Assay for Inhibitors of Leishmania Mexicana Pyruvate Kinase (AID 945).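 Also: 0% = DMSO only neutral control wells.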 The method, boiled down:
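The enzyme is a highly purified E451W mutant of LmPYK used at 0.2 nM. It converts 0.5 mM PEP and 0.1 mM ADP over 1 h at room temperature; product ATP is quantified by luciferase luminescence relative to DMSO controls.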

Experiment [19] deals with Ubiquitin carboxyl-terminal hydrolase 1 (Homo sapiens) (UniProt O94782). The experiment can be described thus: Inhibitors of USP1/UAF1: Pilot qHTS (AID 504865).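 Also: rhodamine fluorescence freed from ubiquitin-rhodamine substrate followed over time; top concentration of the series differs between compounds; % is scaled to controls: 0 for no effect and ±100 for the full control effect; nearly all actives have a fitted effect of over 35% in size.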 A digest of the protocol:
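Kinetic fluorescence assay: 1nM USP1/UAF1, 15 min compound preincubation, then 150nM Ub-Rho; 480/540 nm.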

The mark [20] stands for this setting: measured here: cell count channel max response.
The mark [21] stands for this setting: measured here: lipid channel max response.

Chain of Pyruvate kinase PKM (Homo sapiens) (P14618 whole entry, looked up): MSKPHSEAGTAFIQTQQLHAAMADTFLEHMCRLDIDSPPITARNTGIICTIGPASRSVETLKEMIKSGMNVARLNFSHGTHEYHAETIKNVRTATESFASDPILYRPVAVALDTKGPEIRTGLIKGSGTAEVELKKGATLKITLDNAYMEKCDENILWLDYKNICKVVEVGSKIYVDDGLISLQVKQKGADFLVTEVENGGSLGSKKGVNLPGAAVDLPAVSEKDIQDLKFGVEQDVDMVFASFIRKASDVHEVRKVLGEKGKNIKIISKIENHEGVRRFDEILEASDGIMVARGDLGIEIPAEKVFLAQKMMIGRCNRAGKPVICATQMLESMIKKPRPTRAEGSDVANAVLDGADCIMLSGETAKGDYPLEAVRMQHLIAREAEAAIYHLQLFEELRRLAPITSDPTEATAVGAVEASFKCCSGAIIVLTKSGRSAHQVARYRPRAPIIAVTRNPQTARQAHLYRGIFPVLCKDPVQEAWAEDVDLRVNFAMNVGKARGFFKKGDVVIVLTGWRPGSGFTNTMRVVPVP
Chain of Guanine nucleotide-binding protein G(i) subunit alpha-1 (Homo sapiens) (P63096 whole entry, looked up): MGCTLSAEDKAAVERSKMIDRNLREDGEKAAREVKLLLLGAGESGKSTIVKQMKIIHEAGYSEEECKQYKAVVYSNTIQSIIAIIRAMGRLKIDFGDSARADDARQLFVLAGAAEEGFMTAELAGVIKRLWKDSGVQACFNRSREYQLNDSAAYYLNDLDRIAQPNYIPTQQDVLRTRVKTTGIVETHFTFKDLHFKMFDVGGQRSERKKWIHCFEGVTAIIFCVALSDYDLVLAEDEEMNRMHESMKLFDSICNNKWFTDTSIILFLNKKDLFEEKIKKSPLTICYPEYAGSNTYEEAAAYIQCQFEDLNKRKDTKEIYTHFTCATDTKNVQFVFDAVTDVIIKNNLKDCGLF
Chain of Cytochrome P450 3A4 (Homo sapiens) (P08684 whole entry, looked up): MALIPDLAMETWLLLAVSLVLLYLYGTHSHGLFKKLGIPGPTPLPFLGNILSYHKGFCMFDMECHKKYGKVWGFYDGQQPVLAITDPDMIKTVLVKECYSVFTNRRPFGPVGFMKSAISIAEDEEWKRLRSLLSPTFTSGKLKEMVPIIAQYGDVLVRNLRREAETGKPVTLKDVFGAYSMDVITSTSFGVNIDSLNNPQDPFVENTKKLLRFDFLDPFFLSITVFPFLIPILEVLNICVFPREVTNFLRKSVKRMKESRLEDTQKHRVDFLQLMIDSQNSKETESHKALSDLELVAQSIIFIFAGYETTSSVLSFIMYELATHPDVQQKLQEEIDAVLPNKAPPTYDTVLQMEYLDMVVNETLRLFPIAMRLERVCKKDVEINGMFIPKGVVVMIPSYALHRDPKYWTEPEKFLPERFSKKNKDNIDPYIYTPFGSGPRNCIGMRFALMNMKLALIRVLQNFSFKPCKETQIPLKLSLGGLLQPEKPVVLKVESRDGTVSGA
Chain of DNA dC->dU-editing enzyme APOBEC-3G (Homo sapiens) (Q9HC16 whole entry, looked up): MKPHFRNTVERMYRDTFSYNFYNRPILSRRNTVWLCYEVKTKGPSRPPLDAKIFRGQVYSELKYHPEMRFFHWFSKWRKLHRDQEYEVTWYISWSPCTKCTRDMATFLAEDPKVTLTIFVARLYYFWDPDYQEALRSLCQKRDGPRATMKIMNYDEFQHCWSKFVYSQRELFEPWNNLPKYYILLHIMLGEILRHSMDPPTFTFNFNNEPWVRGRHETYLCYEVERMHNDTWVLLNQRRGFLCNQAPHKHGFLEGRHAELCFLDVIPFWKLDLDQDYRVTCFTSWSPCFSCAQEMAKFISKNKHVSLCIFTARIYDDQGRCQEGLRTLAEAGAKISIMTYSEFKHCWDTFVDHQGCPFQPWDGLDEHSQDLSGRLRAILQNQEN
Chain of Ubiquitin carboxyl-terminal hydrolase 1 (Homo sapiens) (O94782 whole entry, looked up): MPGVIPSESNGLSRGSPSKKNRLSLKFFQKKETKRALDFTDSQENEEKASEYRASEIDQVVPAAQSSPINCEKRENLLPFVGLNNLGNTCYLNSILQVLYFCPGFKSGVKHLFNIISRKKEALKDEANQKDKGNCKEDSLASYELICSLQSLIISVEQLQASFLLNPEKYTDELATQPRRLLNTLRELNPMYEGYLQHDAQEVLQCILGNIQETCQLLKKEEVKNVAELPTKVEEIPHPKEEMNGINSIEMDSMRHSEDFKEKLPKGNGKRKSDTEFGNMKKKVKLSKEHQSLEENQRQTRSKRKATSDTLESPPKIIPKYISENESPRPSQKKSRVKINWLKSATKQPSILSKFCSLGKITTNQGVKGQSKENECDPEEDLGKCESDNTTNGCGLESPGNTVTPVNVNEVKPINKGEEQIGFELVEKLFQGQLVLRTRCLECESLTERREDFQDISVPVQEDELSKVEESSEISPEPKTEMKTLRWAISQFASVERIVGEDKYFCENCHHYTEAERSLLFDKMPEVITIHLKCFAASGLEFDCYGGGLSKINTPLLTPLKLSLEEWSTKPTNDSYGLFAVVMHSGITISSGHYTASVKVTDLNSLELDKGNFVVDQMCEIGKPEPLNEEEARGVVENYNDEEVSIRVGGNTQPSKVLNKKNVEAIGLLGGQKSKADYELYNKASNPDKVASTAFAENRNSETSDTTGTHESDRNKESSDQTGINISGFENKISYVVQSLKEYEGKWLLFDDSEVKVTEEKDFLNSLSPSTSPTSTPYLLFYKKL

Turning to `C[C@H](N=C(NC#N)Nc1ccncc1)C(C)(C)C`, the activity change, negative = inhibition is -27.9% (inactive) in [1], 5.32% (inactive) in experiment [3] (at 17.2 µM (top of the series)), 6.54% (inactive) in experiment [3] (at 38 µM (top of the series)) and -0.699% (inactive) in [14]. Further, the Potency was 15.8 µM (active) and inactive in [2]; > 46 µM (inactive) and > 20.6 µM (inactive) in [5]; > 46 µM (inactive) and > 20.6 µM (inactive) in experiment [6]. Further, the activity, negative = inhibition is -8.19% (inactive) in experiment [4] (at 17.2 µM (top of the series)) and -12.4% (inactive) in [4] (at 38 µM (top of the series)). Moreover, the Potency result in experiment [7], in experiment [8], in [10], in experiment [11], in experiment [15] and in [16] was “inactive” throughout. Moreover, in experiment [17], the Potency entry is “inactive”. Also, the result in [9], in [12] and in experiment [13] was inactive. The max response was 1.19% in [14] (setting [20]) and -1.85% in experiment [14] (setting [21]).

For the compound `CNCC[C@H](Oc1ccccc1OC)c1ccccc1`, the activity change, negative = inhibition in [1] was 26.3% (inactive); in experiment [14], -2.76% (inactive). The figures for the activity, negative = inhibition in [4] (at 17.2 µM (top of the series)) and in experiment [4] (at 38 µM (top of the series)) were -0.439% (inactive) and 4.82% (inactive), respectively. Moreover, the Potency entry in [7], in [8], in experiment [11], in experiment [18], in [19] and in experiment [15] was “inactive” each time. Moreover, the Potency result in experiment [16] and in experiment [17] was “inactive” throughout. For the same compound, the compound was classed as inactive in [9] and in experiment [12]. The results for the max response in experiment [14] (setting [20]) and in experiment [14] (setting [21]) were -10.8% and -15.9%, respectively.
